# Shiga toxin inh – Shiga toxin inhibition. Vero cells, Shiga toxin protein synthesis inhibition reporter. inhibition, % at 38.7 µM. 290,000 compounds, 9.2% hits. AID 2315; in the data active = inhibition mostly above about 28%, no sharp cut-off; inactive = mostly below about 43%; also: 0% is about no effect
# HCMV antiviral – blocks human cytomegalovirus replication. HFF cells, HCMV-luciferase reporter, 72 h; stronger effect = lower value. activity change, negative = inhibition, % at 57.5 µM. 410,000 compounds, 4.5% hits; in the data active = activity change below about -60%; inconclusive = no clear call, values can overlap the other calls; inactive = above about -39%; also: % is scaled to controls: 0 for no effect and ±100 for the full control effect
#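 Compounds were evaluated in HFFs infected with an HCMV luciferase reporter virus (MOI 1 PFU/cell). Luciferase in lysates collected 72 h post infection served as the replication measure.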
# HCV inh – HCV inhibition. Huh7.5.1 HCVcc-Cre infection, luciferase reporter, 44 h. 340,000 compounds, 3.4% hits. AID 651820. Potency, µM (series often up to 41.8 µM), without a hit: top-dose activity change, negative = inhibition, actives largely listed as inhibitors; also: potency is read from the fitted curve at half-maximal effect; % is scaled to controls: 0 for no effect and ±100 for the full control effect
#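 1,000 cells/well; 4 h culture; + compound; + HCVcc-Cre (~0.5 moi); 44 h; luciferase substrate, RT 15 min; read 15 sec.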
# Pf growth 96h – inhibits malaria parasite growth, 96 h; Potency, µM (doses to about 28.7 µM), inactives show top-dose activity change, negative = inhibition, actives largely listed as inhibitors; AID 504834; P. falciparum luciferase reporter growth, 96 h; 320,000 compounds, 6.9% hits; also: potency is read from the fitted curve at half-maximal effect; % is scaled to controls: 0 for no effect and ±100 for the full control effect
#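 Cell-based qHTS: luciferase-tagged P. falciparum in erythrocytes (2% hematocrit, 0.05% parasitemia final) incubated with compounds for 96 hours, 37 C, 5% CO2; luciferase detection reagent then added and luminescence measured.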
# Pf growth 48h – P. falciparum growth inhibition at 48 hours (one generation) | P. falciparum luciferase growth in erythrocytes, 48 h | Potency, µM (top dose mostly 28.7 µM), inactives show at the top dose activity change, negative = inhibition, actives largely listed as inhibitors | 310,000 compounds, 5.9% hits | AID 504832; also: potency is read from the fitted curve at half-maximal effect; % is scaled to controls: 0 for no effect and ±100 for the full control effect
#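 In quantitative HTS format, infected erythrocytes bearing luciferase-reporter parasites were treated for a single generation at 37 C. Luminescence after adding detection reagent served as the growth measure.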
# Cycloheximide cs – affects cycloheximide protein synthesis inhibition readout, counter-screen. AID 2314. 300,000 compounds, 12% hits. cell reporter, cycloheximide protein synthesis inhibition counterscreen. max response, %; in the data active = max response mostly above about 13%, no sharp cut-off; inactive = mostly below about 14%; also: read at 38.3 µM for the half of the compounds with a filed dose; 0% is about no effect
# * = called active by the depositor; ? = inconclusive; . = no result given. In the library only some 21% were active in any assay of this set; here they are far more common. Unless noted, calls follow the shape of the dose curve; as a rule, active = well fitted inhibition curve with a large enough effect; inconclusive = small, poorly fitted or top-dose-only effect, or another doubt; inactive = no such curve, though single readings can be large or run the other way.
SMILES,Shiga toxin inh,HCMV antiviral,HCV inh,Pf growth 96h,Pf growth 48h,Cycloheximide cs
O=C(CCCSc1nc2ccccc2[nH]1)NCc1ccc(Cl)cc1,-5,?,?,12µM*,?,-3
Cc1nc(N2CCCC2)ncc1C(=O)Nc1ccc(F)cc1F,.,0,.,.,.,.
CNc1cccc(-c2ccccc2CO)n1,.,9,.,.,.,.
CCN(CC)c1ccc(/C=C/[N+](=O)[O-])cc1,29,-114*,12%,17%,10%,12*
O=C(Nc1ccc(Cl)cc1)c1nc[nH]c1C(=O)NCCCNC(=O)c1[nH]cnc1C(=O)Nc1ccc(Cl)cc1,.,.,21%,.,.,.
Oc1ccccc1C1C=C(c2ccc3c(c2)OCO3)NC(c2cccc(F)c2)N1 (stereo not given),96*,.,.,.,.,58*
COc1ccc(N/C=C/C(=O)c2ccc3c(c2)OCO3)cc1OC,61*,-26,15%,?,61%,67*
C#CCOCCOCCOCCNc1nc(N2CCN(C(=O)CCCCCCCCCCNC(=O)[C@H]([C@@H](C)CC)n3cc(CCCCN=C(N)N)nn3)CC2)nc(N2CCN(C(=O)CCCCCCCCCCNC(=O)[C@H](CCCN=C(N)N)n3cc(C[C@@H](C)CC)nn3)CC2)n1,.,.,?,5.2µM*,4.7µM*,.
O=C(C=C1SCCS1)/C=C/c1ccco1,71*,64,29%,331%,297%,37*
COc1ccc2c(c1)[C@@H](NC(C)=O)[C@H](C)[C@@H](c1ccccc1)N2C(C)=O,.,-5,.,.,.,.
COc1ccc2nc(C)cc(Nc3ccc(Cl)c(Cl)c3)c2c1,.,-106*,.,.,.,.
CC12CC(c3ccccc3O1)N(C(=O)c1ccco1)C(=S)N2c1ccc(F)cc1 (stereo not given),-14,59,2.8µM*,.,?,-2
CCOC(=O)CSc1nnc(-c2c[nH]c3ccccc23)n1CC,7,-11,16%,-8%,.,12
O=C(Nc1c(-c2ccccc2)nc2ccc(Cl)cn12)c1cccs1,-4,?,0%,5.2µM*,0%,10
O=C(c1ccco1)N1CCN(S(=O)(=O)c2ccc3c(c2)CCN3C(=O)C2CCC2)CC1,0,-17,?,-6%,13µM*,-3
O=C(NCC1OCCCN1S(=O)(=O)c1cc(F)ccc1F)C(=O)NC1CCCCCC1 (stereo not given),6,-14,8%,-17%,5%,15*
Cc1ccc(S(=O)(=O)NCC(c2ccc(N(C)C)cc2)N2CCc3ccccc32)cc1C (stereo not given),.,-20,.,.,.,.
CC(C)c1ccc(NC(=O)c2cccc(Br)c2)cc1,119*,96,-7%,-9%,119%,36*
Fc1ccc(NC(=S)N2CCCc3ccccc32)cc1,51*,?,0%,?,21%,10
C=CC[C@]12C[C@@H](OC)C(=O)C=C1O[C@@H](c1ccc(OC)c(OC)c1)[C@H]2C,.,-5,?,.,.,.
O=C(O)c1cccc(NS(=O)(=O)c2ccc(Oc3ccc(S(=O)(=O)Nc4cccc(C(=O)O)c4)cc3)cc2)c1,.,53,24%,.,.,.
Cc1ccc(C)c(-c2csc(N/N=C/c3ccco3)n2)c1,95*,?,13µM*,22%,?,17
CCCn1nnc(NC(=O)c2ccco2)n1,28,106,4%,9%,29%,13
Cn1c(/C=C/N(Cc2ccccc2)c2ccccc2)c([N+](=O)[O-])c(=O)n(C)c1=O,6,-5,?,-11%,-19%,4
CCN(CC)S(=O)(=O)c1ccc(F)c(C(=O)NCCC(C)C)c1,18,5,?,4.1µM*,-21%,1
SMILES,Shiga toxin inh,HCMV antiviral,HCV inh,Pf growth 96h,Pf growth 48h,Cycloheximide cs
CCCc1ccc(OCc2ccc(C(=O)N3CCCC3)o2)cc1,149*,21,?,23%,10µM*,22*
Cc1nn(-c2ccccc2)c(C)c1/C=C/C(=O)OC(C)C(=O)Nc1ncc(Cl)cc1Cl (stereo not given),-10,-33,?,27%,25%,-2
O=Cc1ccc(OCc2ccc3c(c2)OCO3)cc1,.,58,14%,?,-13%,35*
Cc1ccc(N2C(=O)CS/C2=C(\C(Cl)=C(Cl)Cl)[N+](=O)[O-])cc1,19,-32,-18%,?,.,7
COc1ccc(/C=N/NC(=O)c2ccccc2OCc2ccccc2)c(OC)c1,64*,?,13µM*,11%,?,30*
COc1cccc(Cn2c(-c3nonc3NC(C)=O)nc3ccccc32)c1,.,56,.,.,.,.
COc1cccc(NC(=O)Nc2cnccn2)c1,62,-69*,-11%,45%,88%,20*
CCC1CN(C(=O)Nc2cccc3c2CCCC3)c2ccccc2O1 (stereo not given),.,-1,.,.,.,.
COC(=O)c1ccc(CSc2c(C(C)C)cnc3c2c(=O)n(C)c(=O)n3C)cc1,.,97,.,.,.,.
COc1ccc(NC(=S)NC(=O)/C=C/c2ccccc2)cc1,.,0,7%,-30%,1%,-2
Cc1ccc2nc(NC(=S)NC(=O)c3ccco3)sc2c1,138*,27,-27%,399%,138%,67*
Fc1ccc(-c2csc3ncnc(N4CCN(Cc5ccccc5)CC4)c23)cc1,-2,?,-15%,9.3µM*,?,1
COC(=O)c1sccc1NC(=O)c1c(Cl)cnn1C,-3,47,-1%,?,10%,-3
O=C(CCCNc1ccccc1)N/N=C/c1cccs1,-3,-10,3%,17%,-1%,-4
COCCNC(=O)c1ccc2c(c1)ncn2-c1cccc(C)c1,30,16,-27%,?,34%,15*
Cc1nc(N2CCCC2)ncc1C(=O)N1CCN(c2ccc(Cl)cc2)CC1,.,2,.,.,.,.
COc1ccc(CC(=O)Nc2ccc(/C(C)=N/NC(=O)c3ccc(OC)cc3OC)cc2)cc1,50*,38,-12%,36%,-11%,28*
O=C1Nc2ccccc2C1Cc1ccc(Br)cc1 (stereo not given),.,-29,.,.,.,.
COc1ccc(-c2cc3nc(C)cc(N)n3n2)cc1,73,153,13%,122%,139%,15*
COC(=O)c1ccccc1S(=O)(=O)Oc1ccc(-c2ccc(C(=O)O)cc2)cc1,1,-18,33%,?,11%,4
CCc1ccc(OCC(=O)Nc2ccc(N3CCN(C(=O)c4ccccc4)CC3)cc2)cc1,-34,-34,1%,-9%,-18%,13
COc1ccc(-c2cn(CCc3c[nH]c4ccccc34)nn2)cc1,20,?,?,9.3µM*,12%,7.4*
CC(C)N(Cc1ccccc1)C(C)C (tested in a mixture with another compound),2,.,.,.,.,-4
COc1cc(OC)cc(N(C(=O)CNC(=O)c2cccs2)C(C(=O)NCC2CCCO2)c2ccccc2)c1 (stereo not given),-4,-6,-17%,?,5.9µM*,-2
COC(=O)c1ccccc1NC(=O)c1onc(C)c1Cl,-6,-3,-7%,5.2µM*,31%,0

# Screening results: PubChem BioAssay, National Center for Advancing Translational Sciences (NCATS)
